# Legend:
# Test in all cases: DAPPL (digital affinity profiling via proximity ligation, sequencing); 10 mM Tris-HCl pH 7.5, 50 mM NaCl, 1 mM DTT, 4% glycerol, room temperature, 30 min; GST-TFs on glutathione beads, 16-mer random dsDNA library, 0.1% formaldehyde crosslink after washing; high values mean tight binding
# Settings in all cases: protein: recombinant; tags: N-terminal GST; dsDNA, one strand shown
# ELK1 = target: T1, ELK1 (Homo sapiens, UniProt P19419 1-428)
# T1 sequence: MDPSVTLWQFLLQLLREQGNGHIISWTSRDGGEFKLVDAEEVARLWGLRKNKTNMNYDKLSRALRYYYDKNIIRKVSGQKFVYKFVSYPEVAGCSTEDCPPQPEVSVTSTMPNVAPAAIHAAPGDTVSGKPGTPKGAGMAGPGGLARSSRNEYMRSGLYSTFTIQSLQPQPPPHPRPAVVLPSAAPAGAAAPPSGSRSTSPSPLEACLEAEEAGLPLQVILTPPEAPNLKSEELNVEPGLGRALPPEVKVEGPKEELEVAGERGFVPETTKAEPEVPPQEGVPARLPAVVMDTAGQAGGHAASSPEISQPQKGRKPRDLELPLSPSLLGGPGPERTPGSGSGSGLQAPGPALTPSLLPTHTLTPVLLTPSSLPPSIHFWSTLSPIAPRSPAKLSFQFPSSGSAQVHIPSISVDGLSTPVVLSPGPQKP
# Method in brief: (§1)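 Binding signal is each hexamer's read frequency for a factor divided by its frequency in the tag-only sample. The factors were GST-fused human transcription factors from yeast, captured on glutathione beads, DNA-barcoded and pooled with that sample. Pools were incubated with 200 nmole of a random double-stranded 16-mer DNA library in Tris/NaCl/DTT/glycerol buffer at room temperature for 30 min, then washed, crosslinked with 0.1% formaldehyde, proximity-ligated with BsaI/T4 ligase (1 h, 37 °C), PCR-amplified and sequenced on an Illumina NextSeq500.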
# GABPA = target: T2, GABPA (Homo sapiens, UniProt Q06546 1-454)
# T2 sequence: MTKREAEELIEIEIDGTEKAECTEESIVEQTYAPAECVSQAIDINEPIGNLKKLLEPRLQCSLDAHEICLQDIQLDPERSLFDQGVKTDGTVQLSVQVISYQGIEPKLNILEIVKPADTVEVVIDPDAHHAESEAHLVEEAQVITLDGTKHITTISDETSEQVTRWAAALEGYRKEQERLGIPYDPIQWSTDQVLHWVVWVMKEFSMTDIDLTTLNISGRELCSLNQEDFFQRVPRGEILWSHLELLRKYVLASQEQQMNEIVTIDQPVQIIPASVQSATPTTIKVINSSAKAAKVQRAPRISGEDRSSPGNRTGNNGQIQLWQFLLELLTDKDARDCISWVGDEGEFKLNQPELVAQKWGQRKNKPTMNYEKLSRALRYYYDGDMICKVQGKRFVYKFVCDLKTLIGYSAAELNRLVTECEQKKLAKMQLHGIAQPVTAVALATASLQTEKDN
# Method in brief: as §1
# ELF1 = ELF1 (Homo sapiens, UniProt P32519 1-619)
# Sequence of ELF1 (P32519 whole entry): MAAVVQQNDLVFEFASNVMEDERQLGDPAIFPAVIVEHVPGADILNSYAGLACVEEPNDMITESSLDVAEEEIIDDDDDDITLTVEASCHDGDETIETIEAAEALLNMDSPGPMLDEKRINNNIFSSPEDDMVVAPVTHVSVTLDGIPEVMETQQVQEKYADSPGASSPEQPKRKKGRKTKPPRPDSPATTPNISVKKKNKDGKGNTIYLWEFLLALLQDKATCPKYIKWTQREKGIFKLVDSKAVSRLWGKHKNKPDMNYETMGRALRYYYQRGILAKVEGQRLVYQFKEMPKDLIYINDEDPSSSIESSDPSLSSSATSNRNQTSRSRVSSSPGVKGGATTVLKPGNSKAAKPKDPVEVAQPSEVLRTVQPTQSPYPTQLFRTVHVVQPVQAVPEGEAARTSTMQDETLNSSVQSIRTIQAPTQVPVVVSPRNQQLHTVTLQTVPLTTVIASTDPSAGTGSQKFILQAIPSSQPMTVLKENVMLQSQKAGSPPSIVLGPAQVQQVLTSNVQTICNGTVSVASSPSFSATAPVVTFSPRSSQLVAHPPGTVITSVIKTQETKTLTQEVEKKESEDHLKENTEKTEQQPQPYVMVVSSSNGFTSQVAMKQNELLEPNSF
# Method in brief: as §1
# EHF = target: T3, EHF (Homo sapiens, UniProt Q9NZC4 1-300)
# T3 sequence: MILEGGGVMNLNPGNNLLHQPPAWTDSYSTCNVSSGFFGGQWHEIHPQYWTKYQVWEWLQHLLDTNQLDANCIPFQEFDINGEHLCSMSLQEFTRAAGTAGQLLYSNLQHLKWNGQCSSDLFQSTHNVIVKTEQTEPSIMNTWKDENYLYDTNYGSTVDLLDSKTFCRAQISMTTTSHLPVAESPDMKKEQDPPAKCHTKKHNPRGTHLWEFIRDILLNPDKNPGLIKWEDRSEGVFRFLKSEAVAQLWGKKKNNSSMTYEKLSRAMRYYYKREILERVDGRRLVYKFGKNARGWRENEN
# Method in brief: as §1
# SPIB = SPIB (Homo sapiens, UniProt Q01892 1-262)
# Sequence of SPIB (Q01892 whole entry): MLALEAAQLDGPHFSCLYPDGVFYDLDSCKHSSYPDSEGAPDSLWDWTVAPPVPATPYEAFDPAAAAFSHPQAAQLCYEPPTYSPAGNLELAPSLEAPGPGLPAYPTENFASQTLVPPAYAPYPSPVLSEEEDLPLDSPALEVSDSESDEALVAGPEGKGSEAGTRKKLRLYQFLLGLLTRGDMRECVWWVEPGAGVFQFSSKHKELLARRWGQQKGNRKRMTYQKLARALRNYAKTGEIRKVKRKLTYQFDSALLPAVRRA
# Method in brief: as §1
# FEV = target: T4, FEV (Homo sapiens, UniProt Q99581 1-238)
# T4 sequence: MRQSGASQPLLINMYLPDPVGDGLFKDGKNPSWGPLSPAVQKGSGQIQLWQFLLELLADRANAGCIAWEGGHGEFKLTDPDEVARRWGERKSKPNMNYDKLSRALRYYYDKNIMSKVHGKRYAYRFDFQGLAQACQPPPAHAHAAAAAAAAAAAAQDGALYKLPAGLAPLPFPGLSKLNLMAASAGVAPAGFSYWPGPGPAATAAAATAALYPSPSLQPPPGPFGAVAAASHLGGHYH
# Method in brief: as §1
# ETV5 = ETV5 (Homo sapiens, UniProt P41161 1-510)
# Sequence of ETV5 (P41161 whole entry): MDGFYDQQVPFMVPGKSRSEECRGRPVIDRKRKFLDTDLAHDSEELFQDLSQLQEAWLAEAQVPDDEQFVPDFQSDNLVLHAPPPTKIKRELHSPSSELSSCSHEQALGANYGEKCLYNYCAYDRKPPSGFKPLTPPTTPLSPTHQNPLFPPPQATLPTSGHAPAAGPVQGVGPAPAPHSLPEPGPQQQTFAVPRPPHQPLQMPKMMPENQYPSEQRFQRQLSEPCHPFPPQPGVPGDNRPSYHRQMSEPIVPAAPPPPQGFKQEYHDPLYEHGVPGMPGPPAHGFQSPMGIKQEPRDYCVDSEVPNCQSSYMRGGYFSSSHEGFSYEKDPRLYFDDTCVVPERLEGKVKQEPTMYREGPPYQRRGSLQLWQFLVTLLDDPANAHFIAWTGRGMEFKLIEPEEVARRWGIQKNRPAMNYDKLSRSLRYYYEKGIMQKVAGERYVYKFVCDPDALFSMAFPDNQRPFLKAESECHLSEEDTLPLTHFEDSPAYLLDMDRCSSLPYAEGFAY
# Method in brief: as §1
# ELF4 = ELF4 (Homo sapiens, UniProt Q99607 1-663)
# Sequence of ELF4 (Q99607 whole entry): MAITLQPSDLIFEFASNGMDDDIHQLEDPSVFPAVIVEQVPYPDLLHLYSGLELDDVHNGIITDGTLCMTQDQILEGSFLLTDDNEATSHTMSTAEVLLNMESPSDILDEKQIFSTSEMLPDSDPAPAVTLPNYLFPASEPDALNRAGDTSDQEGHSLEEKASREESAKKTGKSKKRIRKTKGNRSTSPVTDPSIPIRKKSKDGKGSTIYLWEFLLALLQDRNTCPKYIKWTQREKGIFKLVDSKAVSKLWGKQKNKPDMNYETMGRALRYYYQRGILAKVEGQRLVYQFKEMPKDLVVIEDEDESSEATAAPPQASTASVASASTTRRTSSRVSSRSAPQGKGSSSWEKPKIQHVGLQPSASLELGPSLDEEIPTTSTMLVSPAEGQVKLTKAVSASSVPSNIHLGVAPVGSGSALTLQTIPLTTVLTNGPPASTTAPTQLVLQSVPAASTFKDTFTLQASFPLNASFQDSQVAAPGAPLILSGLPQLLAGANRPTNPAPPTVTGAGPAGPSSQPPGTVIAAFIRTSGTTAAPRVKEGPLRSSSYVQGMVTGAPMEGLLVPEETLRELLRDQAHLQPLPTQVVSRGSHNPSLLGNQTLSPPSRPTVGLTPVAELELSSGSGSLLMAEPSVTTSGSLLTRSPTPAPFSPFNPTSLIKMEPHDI
# Method in brief: as §1
# ETV2 = target: T5, ETV2 (Homo sapiens, UniProt O00321 1-342)
# T5 sequence: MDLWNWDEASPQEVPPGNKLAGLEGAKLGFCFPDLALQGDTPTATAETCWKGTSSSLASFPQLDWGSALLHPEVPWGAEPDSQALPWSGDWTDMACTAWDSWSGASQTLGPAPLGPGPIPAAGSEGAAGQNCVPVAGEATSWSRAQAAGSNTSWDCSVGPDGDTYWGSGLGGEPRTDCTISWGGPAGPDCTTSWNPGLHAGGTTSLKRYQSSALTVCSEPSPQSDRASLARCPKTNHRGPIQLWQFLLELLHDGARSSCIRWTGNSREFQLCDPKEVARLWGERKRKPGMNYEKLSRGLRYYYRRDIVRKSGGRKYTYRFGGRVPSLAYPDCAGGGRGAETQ
# Method in brief: as §1
# ELF3 = target: T6, ELF3 (Homo sapiens, UniProt P78545 1-371)
# T6 sequence: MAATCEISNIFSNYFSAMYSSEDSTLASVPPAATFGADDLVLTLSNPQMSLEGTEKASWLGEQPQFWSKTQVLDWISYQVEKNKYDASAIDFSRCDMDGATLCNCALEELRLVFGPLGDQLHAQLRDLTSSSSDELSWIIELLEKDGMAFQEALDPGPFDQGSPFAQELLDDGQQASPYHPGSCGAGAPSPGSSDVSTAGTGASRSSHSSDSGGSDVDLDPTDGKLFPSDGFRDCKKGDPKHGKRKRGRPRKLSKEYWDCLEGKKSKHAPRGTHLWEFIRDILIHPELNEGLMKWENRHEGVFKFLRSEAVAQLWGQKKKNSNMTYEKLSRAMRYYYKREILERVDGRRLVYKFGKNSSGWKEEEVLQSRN
# Method in brief: as §1
# ETV1 = ETV1 (Homo sapiens, UniProt P50549 1-477)
# Sequence of ETV1 (P50549 whole entry): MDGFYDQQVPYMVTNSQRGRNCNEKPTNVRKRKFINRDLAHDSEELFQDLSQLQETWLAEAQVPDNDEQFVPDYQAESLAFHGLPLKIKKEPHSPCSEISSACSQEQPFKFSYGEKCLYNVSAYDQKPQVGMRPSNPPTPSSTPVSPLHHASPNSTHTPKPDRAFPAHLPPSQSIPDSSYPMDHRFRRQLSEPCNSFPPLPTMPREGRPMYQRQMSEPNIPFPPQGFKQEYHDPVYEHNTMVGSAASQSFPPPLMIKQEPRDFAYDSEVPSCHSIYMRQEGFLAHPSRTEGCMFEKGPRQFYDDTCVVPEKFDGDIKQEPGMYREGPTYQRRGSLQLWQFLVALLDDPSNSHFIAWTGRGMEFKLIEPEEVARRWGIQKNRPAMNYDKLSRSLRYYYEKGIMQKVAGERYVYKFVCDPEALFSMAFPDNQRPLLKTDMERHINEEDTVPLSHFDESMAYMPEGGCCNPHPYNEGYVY
# Method in brief: as §1
# ERF = target: T7, ERF (Homo sapiens, UniProt P50548 1-548)
# T7 sequence: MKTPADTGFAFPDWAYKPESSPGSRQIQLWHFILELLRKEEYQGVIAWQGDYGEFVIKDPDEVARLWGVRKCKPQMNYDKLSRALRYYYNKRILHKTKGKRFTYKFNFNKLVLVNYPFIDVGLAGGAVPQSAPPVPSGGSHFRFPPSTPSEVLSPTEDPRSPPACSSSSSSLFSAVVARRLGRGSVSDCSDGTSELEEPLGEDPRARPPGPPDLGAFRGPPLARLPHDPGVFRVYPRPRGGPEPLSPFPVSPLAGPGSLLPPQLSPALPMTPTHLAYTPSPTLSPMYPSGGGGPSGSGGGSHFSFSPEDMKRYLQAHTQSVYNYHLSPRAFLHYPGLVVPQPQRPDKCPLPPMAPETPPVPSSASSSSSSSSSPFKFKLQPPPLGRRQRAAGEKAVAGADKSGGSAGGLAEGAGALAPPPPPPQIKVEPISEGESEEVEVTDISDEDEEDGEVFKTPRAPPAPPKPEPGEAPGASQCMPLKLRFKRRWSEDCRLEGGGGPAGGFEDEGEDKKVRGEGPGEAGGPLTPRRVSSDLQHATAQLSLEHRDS
# Method in brief: as §1
# ETS2 = target: T8, ETS2 (Homo sapiens, UniProt P15036 1-469)
# T8 sequence: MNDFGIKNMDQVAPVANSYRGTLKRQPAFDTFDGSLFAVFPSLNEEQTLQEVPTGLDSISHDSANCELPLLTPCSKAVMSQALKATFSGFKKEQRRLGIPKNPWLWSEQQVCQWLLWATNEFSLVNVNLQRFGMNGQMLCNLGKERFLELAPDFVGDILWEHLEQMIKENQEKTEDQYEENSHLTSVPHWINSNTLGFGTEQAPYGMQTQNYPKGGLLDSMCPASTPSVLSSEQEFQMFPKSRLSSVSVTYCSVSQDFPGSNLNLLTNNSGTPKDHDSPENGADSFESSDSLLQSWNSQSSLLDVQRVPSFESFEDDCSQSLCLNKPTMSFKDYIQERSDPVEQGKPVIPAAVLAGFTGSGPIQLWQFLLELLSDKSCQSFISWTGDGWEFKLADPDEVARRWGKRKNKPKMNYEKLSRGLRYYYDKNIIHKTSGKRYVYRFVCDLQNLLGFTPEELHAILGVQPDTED
# Method in brief: as §1
# SPDEF = target: T9, SPDEF (Homo sapiens, UniProt O95238 1-335)
# T9 sequence: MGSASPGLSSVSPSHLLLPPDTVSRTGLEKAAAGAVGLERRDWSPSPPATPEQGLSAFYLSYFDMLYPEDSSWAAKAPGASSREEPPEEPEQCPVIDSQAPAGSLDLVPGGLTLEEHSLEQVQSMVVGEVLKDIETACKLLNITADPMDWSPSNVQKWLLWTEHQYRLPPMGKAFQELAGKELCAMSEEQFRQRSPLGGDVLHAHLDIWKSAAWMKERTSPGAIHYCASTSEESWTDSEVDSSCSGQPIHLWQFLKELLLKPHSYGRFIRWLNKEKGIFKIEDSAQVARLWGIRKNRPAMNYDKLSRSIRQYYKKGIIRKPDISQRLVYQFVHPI
# Method in brief: as §1
# ETV3 = target: T10, ETV3 (Homo sapiens, UniProt P41162-2 1-143)
# T10 sequence: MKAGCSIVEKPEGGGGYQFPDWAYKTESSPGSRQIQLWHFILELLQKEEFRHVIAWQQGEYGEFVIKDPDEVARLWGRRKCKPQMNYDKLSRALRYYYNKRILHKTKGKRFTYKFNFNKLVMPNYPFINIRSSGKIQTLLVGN
# Method in brief: as §1
sequence,measurement,setting,value
ATAGCC,binding signal,ELK1,"1.08 fold enrichment (6-mer frequency, TF over GST control)"
same,binding signal,GABPA,"1.11 fold enrichment (6-mer frequency, TF over GST control)"
same,binding signal,ELF1,"1.05 fold enrichment (6-mer frequency, TF over GST control)"
same,binding signal,EHF,"1.1 fold enrichment (6-mer frequency, TF over GST control)"
same,binding signal,SPIB,"1.04 fold enrichment (6-mer frequency, TF over GST control)"
same,binding signal,FEV,"1.1 fold enrichment (6-mer frequency, TF over GST control)"
same,binding signal,ETV5,"1.1 fold enrichment (6-mer frequency, TF over GST control)"
same,binding signal,ELF4,"1.1 fold enrichment (6-mer frequency, TF over GST control)"
same,binding signal,ETV2,"1 fold enrichment (6-mer frequency, TF over GST control)"
same,binding signal,ELF3,"1.15 fold enrichment (6-mer frequency, TF over GST control)"
same,binding signal,ETV1,"1.03 fold enrichment (6-mer frequency, TF over GST control)"
same,binding signal,ERF,"1.1 fold enrichment (6-mer frequency, TF over GST control)"
same,binding signal,ETS2,"1.07 fold enrichment (6-mer frequency, TF over GST control)"
same,binding signal,SPDEF,"1.08 fold enrichment (6-mer frequency, TF over GST control)"
same,binding signal,ETV3,"1.06 fold enrichment (6-mer frequency, TF over GST control)"

# Source: PMC7862700, “An all-to-all approach to the identification of sequence-specific readers for epigenetic DNA modifications on cytosine”
